# MITF inhib: inhibitors of MITF | TRPM1 promoter luciferase, luminescence, 24 h | inhibition, % (concentration not given with the values) | 0.28% of 37,000 active; in the data active = inhibition above about 85%;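 note: human melanocyte line stably carrying TRPM1 promoter luciferase reporter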
# Hedgehog inh: blocks Sonic Hedgehog signaling; Shh-LIGHT2 Gli-luciferase reporter, 30 h; 2.1% of 22,000 active; inhibition, % (concentration not given with the values);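 active = mean inhibition across valid replicates above about 65%, limit read from the data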;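 note: pathway switched on by Shh-conditioned medium diluted 1 in 25 in low serum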
# PD-1 reversal: activators reversing PD-1 mediated T-cell inhibition. primary human CD4 T cells, PD-L1 beads, CellTiter-Glo 96 h. activation, % (no concentration beside the values). 29,000 tested, under 10 active. AID 2316; call rule not given here;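 note: 0% = median vehicle wells and 100% = positive control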
# NOMO-1 viab: STK33 inhibitor candidate reducing NOMO-1 cell viability. NOMO-1 AML viability, CellTiter-Glo luminescence, 72 h. inhibition, % (concentration not given with the values). 7.5% of 37,000 active. AID 2330; in the data active = inhibition above about 80%
# * hit, by the source's call; x = no result given. An excerpt weighted towards active compounds, which were near 8.1% of everything screened.
SMILES,MITF inhib,Hedgehog inh,PD-1 reversal,NOMO-1 viab
OC[C@H]1O[C@@H](Oc2c[nH]c3ccc(Br)c(Cl)c23)[C@H](O)[C@@H](O)[C@H]1O,24.9,2.6,-1.3,41.5
O=c1c2ccccc2nc(CSc2ccccn2)n1-c1ccccc1Cl,-4.2,x,2.3,5.6
CC(C)(O)c1cc(O)c2c(c1)CCC1C(C)(C(=O)O)CCCC21C (stereo not drawn),6.4,-21.4,0.1,-6.2
C[C@H]1O[C@@H](O[C@H]2[C@@H](O)C[C@H](O[C@H]3[C@@H](O)C[C@H](O[C@H]4CC[C@@]5(C)[C@H](CC[C@@H]6[C@@H]5CC[C@]5(C)[C@@H](C7=CC(=O)OC7)CC[C@]65O)C4)O[C@@H]3C)O[C@@H]2C)C[C@H](O)[C@@H]1O,47.7,3.4,-34.2,123.9*
C/C=C/[C@@H]1[C@H]2C[C@@H](C)CC[C@@H]2C(C)=C[C@H]1C(=O)c1c(O)c(-c2ccc(O)cc2)c[nH]c1=O,20.0,-9.1,-1.3,52.1
COC[C@H]([C@@H](O)[C@@H](O)C(=O)NCC[C@@H](C)c1nc(/C=C/C[C@H]2OC3(C[C@H](O)[C@H]2C)OC([C@@H](C[C@@H](O)[C@@H](C)[C@@H](O)[C@@H](C)/C=C(C)/C(C)=C/C=C/C(C)=C\C#N)OC)[C@@H](OP(=O)(O)O)C3(C)C)co1)N(C)C (stereo partly drawn),65.1,105.3*,-42.0,138.6*
C=C1C(=O)O[C@@H]2/C=C(/C)CC/C=C(/C)C[C@@H](OC(=O)/C(=C/CO)CO)C12 (stereo partly drawn),39.1,32.2,-7.4,119.4*
CCN1CC2(COC)CCC(O)C34C5CC6C(OC)CC(O)(C5C6O)C(C(OC)C23)C14 (stereo not drawn),-1.6,-17.0,0.0,0.7
C/C(CC(c1ccccc1)c1c(O)c2ccccc2oc1=O)=N/O (stereo not drawn),3.2,x,1.6,-7.8
CCC(C)C1NC(=O)C2CCCN2C(=O)C(CC(C)C)OC(=O)CCNC(=O)C(C)N(C)C(=O)C(C(C)C)N(C)C1=O (stereo not drawn),-46.7,58.5,0.1,106.0*
CCN1C[C@@]2(COC)C3[C@@H](OC)[C@H]4[C@@H]1[C@@]3(C1C[C@]3(O)[C@H](OC(=O)c5ccccc5)C1[C@]4(OC(C)=O)[C@@H](O)[C@H]3OC)[C@@H](OC)C[C@H]2O (stereo partly drawn),-1.0,48.3,1.4,55.5
O=C(Nc1ccc2c(C(F)(F)F)cc(=O)oc2c1)c1cc(Cl)cc(Cl)c1,7.7,-22.8,0.6,121.7*
C=CC(C)(C)[C@]12C=C(OC)C(=O)N3/C(=C/c4cnc[nH]4)C(=O)N[C@@]31N(OC)c1ccccc12,11.5,-4.3,-0.3,101.2*
CCc1nc2ccccc2c(=O)n1-c1ccccc1Cl,24.7,-32.3,0.5,104.4*
CC1(C)CCC[C@]2(C)c3cc(O)c(O)cc3C(=O)CC12 (stereo partly drawn),x,2.0,x,x
COc1ccc(C(=O)O[C@H]2CC[C@@]3(C)[C@@H]4CC[C@H]5[C@]6(O)C[C@H](O)[C@@]7(O)[C@@H](CN8C[C@@H](C)CC[C@H]8[C@@]7(C)O)[C@]6(O)C[C@@]53O[C@]24O)cc1OC,-10.2,-20.5,x,-7.1
C[C@@H]1O[C@@H](O[C@H]2[C@H](O)[C@@H](O)[C@H](O[C@@H]3C=C4CC[C@@H]5C(CC[C@]6(C)[C@@H](c7ccc(=O)oc7)CC[C@]56O)[C@@]4(C)CC3)O[C@@H]2CO)[C@H](O)[C@H](O)[C@H]1O (stereo partly drawn),51.5,-7.4,-34.3,123.5*
C=CCC1(NCCc2ccccc2)CCCCC1,-20.5,x,-1.7,13.9
COc1cc2c(cc1O)C1Cc3ccc(OC)c(O)c3CN1CC2 (stereo not drawn),4.2,-6.8,-12.8,117.1*
CC(C)c1cc2c(cc1O)[C@@]1(C)C[C@@H](O)CC(C)(C)C1CC2 (stereo partly drawn),-3.9,-21.5,-0.6,102.8*
O=C1CCCC2C3CC(CN12)[C@@H]1CCCCN1C3 (stereo partly drawn),-2.0,3.4,x,-22.8
COC(=O)CC1=C(C(=O)OC)C2(C(=O)Nc3ccccc32)C(C(=O)OC)=C(N)O1 (stereo not drawn),8.7,-3.6,-0.7,15.6
CC[C@@H]1/C=C\C=C\C[C@H](C)C(O)[C@](C)(O)C(=O)[C@H](C)C(O)[C@H](C)C(=O)[C@H](C)[C@@H](O)[C@H](C)/C=C/C(=O)O[C@H]2[C@@H](C)[C@@H](CC1)O[C@@]1(CC[C@@H](C)[C@@H](C[C@H](C)O)O1)[C@@H]2C (stereo partly drawn),75.5,107.5*,-15.1,123.7*
CC(O)CNCCNc1ccc([N+](=O)[O-])c2cccnc12 (stereo not drawn),30.8,x,-2.8,13.3
COc1ccc(CC2(CCc3ccncc3)C(=O)NC(=O)N(c3ccc(Cl)cc3)C2=O)cc1OC (stereo not drawn),-6.4,x,-0.8,-27.7
SMILES,MITF inhib,Hedgehog inh,PD-1 reversal,NOMO-1 viab
CO[C@H]1C[C@H](OC2CCC3(C)C4CCC5(C)C(C6=CC(=O)OC6)CC(OC(C)=O)C5(O)C4CC[C@H]3C2)O[C@@H](C)[C@@H]1O (stereo partly drawn),10.2,-2.6,-16.1,108.6*
O=c1cccc2n1C[C@H]1CNCC2C1,7.1,-36.1,x,6.0
Cc1cc(OC(=O)N(C)C)cc(=O)n1C,-27.6,-6.3,-0.4,16.9
COc1cccc(CNCCc2c[nH]c3ccccc23)c1O,-6.0,x,x,16.3
CCc1ccc(CN2CCN(Cc3cccc(OC)c3)CC2)cc1,1.0,x,0.0,25.9
O=C(O)CCCc1ccc(N(CCCl)CCCl)cc1,-7.4,9.6,x,110.2*
O=C(c1ccccc1)N1CC2CC(C1)c1cccc(=O)n1C2 (stereo not drawn),4.8,19.2,-0.5,15.7
CC(C)c1cc2c(cc1O)[C@@]1(C)CCCC(C)(C)[C@@H]1CC2O (stereo partly drawn),37.7,-35.6,-1.3,94.4*
COc1cc2c(cc1O)C[C@H]1c3c(cc(O)c(OC)c3-2)CCN1C,12.9,-31.3,x,13.0
Nc1ccc(CCN2CCN(c3cccc(C(F)(F)F)c3)CC2)cc1,7.2,42.4,x,47.5
FC(F)(F)c1ccc2c(c1)N(CCCN1CCN(CCCl)CC1)c1ccccc1S2,18.0,66.4*,-7.6,98.7*
O=C1NC(=O)N(c2ccccc2)C(=O)/C1=C/c1ccco1,2.8,x,-3.3,135.8*
C[C@H]1OC(O[C@H]2[C@@H](O)CC(O[C@H]3[C@@H](O)C[C@H](O[C@H]4CC[C@]5(C)C6CC[C@]7(C)[C@@H](C8=CC(=O)OC8)[C@@H](O)C[C@]7(O)[C@@H]6CC[C@@H]5C4)O[C@@H]3C)O[C@@H]2C)C[C@H](O)C1O (stereo partly drawn),23.0,-4.2,x,107.3*
COc1cc2c(cc1O)[C@@H]1Cc3ccc(OC)c(O)c3CN1CC2,28.2,-8.9,x,108.1*
N[C@@H](Cc1ccc(N(CCCl)CCCl)cc1)C(=O)O,13.1,23.4,x,111.5*

# Bioassay records (PubChem BioAssay)
